The panel holds about 79,000 compounds, 15% with a hit somewhere; the sample as a whole holds those more often. A number with no mark means an inactive call. Activity calls are given as the source filed them. No stated cut-off is given here; in the data, active means growth inhibition above about 70%; inactive means the rest.
How the values were obtained:
[1] = NCI Yeast Anticancer Drug Screen. Data for the rad50 strain (AID 155);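 further: 0% = growth of vehicle-only cultures of the same strain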; details: S. cerevisiae rad50 strain growth inhibition, stronger effect = higher value
Outline: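 Compounds were tested on a yeast strain with an engineered DNA damage repair alteration; the reported value is growth inhibition normalised to vehicle treatment.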

[2] = NCI Yeast Anticancer Drug Screen. Data for the mec2-1 strain (AID 157); details: S. cerevisiae mec2-1 strain, stronger effect = higher value
Outline: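 Strain: mec2-1 (DNA repair/cell cycle alteration). Compound exposure, then growth measured; inhibition expressed relative to vehicle.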

[3] = NCI Yeast Anticancer Drug Screen. Data for the sgs1 mgt1 strain (AID 161);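 further: 0% = growth of cultures given vehicle only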; details: S. cerevisiae sgs1 mgt1 strain, stronger effect = higher value
Outline: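 Inhibition of yeast growth, normalised to vehicle-treated controls, is reported for a strain bearing genetic alterations in DNA damage repair.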

[4] = NCI Yeast Anticancer Drug Screen. Data for the cln2 rad14 strain (AID 165);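 further: 0% = growth equal to vehicle treated cultures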; details: S. cerevisiae cln2 rad14 strain, stronger effect = higher value
Outline: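 Compounds are applied to the cln2 rad14 yeast strain, and growth is then compared with that of vehicle-treated cultures to give inhibition.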

[5] = NCI Yeast Anticancer Drug Screen. Data for the bub3 strain (AID 167); details: S. cerevisiae bub3 mutant strain, stronger effect = higher value
Outline: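 Growth of a checkpoint-deficient yeast mutant is measured after compound exposure. Values represent inhibition relative to vehicle.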

[6] = NCI Yeast Anticancer Drug Screen. Data for the mlh1 rad18 strain (AID 175); details: S. cerevisiae mlh1 rad18 strain growth inhibition, stronger effect = higher value
Outline: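 Read-out is yeast growth inhibition, calculated against vehicle-only controls. The compound was applied to a strain engineered with DNA damage repair alterations.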

[7] = at 5.0 µM (retest, dose inferred, filed as 0.5)
[8] = at 50.0 µM (retest, dose inferred, filed as 5.0)

SMILES | growth inhibition [1, 7] | growth inhibition [1, 8] | growth inhibition ([1]; at 50.0 µM) | growth inhibition [2, 7] | growth inhibition [2, 8] | growth inhibition ([2]; at 50.0 µM) | growth inhibition [3, 7] | growth inhibition [3, 8] | growth inhibition ([3]; at 50.0 µM) | growth inhibition [4, 7] | growth inhibition [4, 8] | growth inhibition ([4]; at 50.0 µM) | growth inhibition [5, 7] | growth inhibition [5, 8] | growth inhibition ([5]; at 50.0 µM) | growth inhibition [6, 7] | growth inhibition [6, 8] | growth inhibition ([6]; at 50.0 µM)
CC1(CO)CCCC2(C)C1CCC1CC3C=CC12C1C(=O)OC(=O)C31 (configuration not stated) | 41% | 79% (active) | 84.1% (active) | 25% | 77% (active) | 61.2% | 12% | 86% (active) | 24.6% | 30% | 82% (active) | 27.8% | 23% | 89% (active) | 62.2% | 36% | 88% (active) | 79.5% (active)
N#CCN1CCCCCc2ccccc21 | -4% | -3% | -26.6% | 0% | -18% | -12.7% | -29% | -29% | -3.15% | 9% | -1% | 11.2% | -14% | -32% | -3.2% | -18% | -18% | -7.65%
CCN(CC)CCCCCCNc1cc(Cl)cc2cccnc12 | 18% | 71% (active) | 91.6% (active) | 14% | 64% | 89.9% (active) | 28% | 94% (active) | 97.5% (active) | 26% | 68% | 97% (active) | 42% | 79% (active) | 85.4% (active) | 27% | 84% (active) | 97.5% (active)
COC(=O)/C(=N\NC(=O)c1ccccc1O)C(C#N)c1ccc(Cl)cc1 (configuration not stated) | -4% | 44% | 62.1% | -1% | 65% | 54.8% | 13% | 73% (active) | 68% | -7% | 42% | 43.4% | -3% | 79% (active) | 71.8% (active) | 0% | 60% | 70.6% (active)
C=C1C[C@H]2C=Nc3cc(OCCCOc4cc5c(cc4OC)C(=O)N4CC(=C)C[C@H]4C=N5)c(OC)cc3C(=O)N2C1 | 92% (active) | 95% (active) | 98.3% (active) | 94% (active) | 97% (active) | 98.7% (active) | 88% (active) | 94% (active) | 97.7% (active) | 92% (active) | 97% (active) | 98.3% (active) | 86% (active) | 95% (active) | 98.6% (active) | 92% (active) | 95% (active) | 98.7% (active)
OCC(O)Cc1c(Cl)c(Cl)c(Oc2c(Cl)c(Cl)c(CC(O)CO)c(Cl)c2Cl)c(Cl)c1Cl (configuration not stated) | 5% | 7% | 11.3% | 5% | 10% | 14.6% | 18% | 16% | 4.95% | -9% | -9% | -8.05% | -1% | 11% | 64.7% | -1% | 1% | 8.75%
[N-]=[N+]=Nc1c(-c2ccccc2)c(Cl)nc2ccccc12 | 11% | 99% (active) | 76% (active) | -7% | 98% (active) | 76.1% (active) | -4% | 98% (active) | 85.2% (active) | 20% | 98% (active) | 82.9% (active) | -33% | 97% (active) | 87.4% (active) | 2% | 98% (active) | 87.2% (active)
COC(=O)C1=C(C)NC(C)=C(C(=O)OC)C1c1ccc(/[N+]([O-])=C/c2ccccc2)cc1 | 4% | 43% | 85% (active) | 5% | 34% | 70.8% (active) | 13% | 25% | 96.4% (active) | -1% | 40% | 60.2% | 17% | 74% (active) | 78.8% (active) | -7% | 67% | 93.2% (active)
c1ccc2c(c1)-c1cccc3cncc-2c13 | 45% | 62% | 90.7% (active) | 52% | 53% | 92.6% (active) | 19% | 98% (active) | 92.6% (active) | 69% | 99% (active) | 90.9% (active) | 53% | 99% (active) | 91.2% (active) | 33% | 52% | 91.2% (active)
CCC(COS(=O)(=O)c1ccc(C)cc1)(COS(=O)(=O)c1ccc(C)cc1)COS(=O)(=O)c1ccc(C)cc1 | 3% | 0% | 13.7% | -3% | 0% | 4.35% | -17% | -38% | 42% | 3% | 14% | 57.9% | 3% | 10% | 21.6% | -35% | -40% | 25.8%
Cc1ccc(N2C(N)=C(C#N)C(C#N)(C#N)C2c2ccccc2)cc1 (configuration not stated) | 22% | 70% (active) | 31.1% | 26% | 82% (active) | 38.1% | 20% | 51% | 55% | 14% | 41% | 24.4% | 25% | 50% | 64.7% | 25% | 88% (active) | 90.5% (active)
CNC1c2ccccc2C(=O)c2cc3c(cc21)OCCOCCOCCOCCO3 (configuration not stated) | -10% | 7% | 11.8% | -4% | -12% | 8.1% | -10% | -12% | 12.1% | -25% | -12% | 40.8% | -13% | -2% | 20.8% | -6% | 1% | 27.2%
CC(=O)Nc1ccc(N=Cc2cc(Cl)cc(Cl)c2O)cc1 | 82% (active) | 99% (active) | 80.2% (active) | 90% (active) | 99% (active) | 73.5% (active) | 97% (active) | 95% (active) | 89.3% (active) | 54% | 94% (active) | 53% | 97% (active) | 97% (active) | 81.7% (active) | 80% (active) | 99% (active) | 65.8%
CC(CCl)OC(=O)Nc1cccc(C(F)(F)F)c1 (configuration not stated) | 55% | 82% (active) | 73.1% (active) | 40% | 50% | 31.5% | 42% | 70% (active) | 83% (active) | 41% | 51% | 62% | 37% | 77% (active) | 74.8% (active) | 55% | 87% (active) | 73% (active)
OC1CC2OC2C1O (configuration not stated) | -2% | 3% | -6.25% | -5% | 3% | 3.75% | -2% | 1% | -4.95% | -1% | -1% | 69.6% | 2% | 7% | 18.6% | -1% | 2% | -11.4%
[N-]=[N+]=Nc1c(-c2ccccc2)c(=O)n(-c2ccccc2)c2ccccc12 | -19% | 93% (active) | 88% (active) | -20% | 94% (active) | 92.8% (active) | -10% | 95% (active) | 90% (active) | 12% | 95% (active) | 90% (active) | -2% | 94% (active) | 90% (active) | -13% | 96% (active) | 86.4% (active)
Oc1ccc(C2Oc3ccccc3C=C2c2ccccc2)cc1 (configuration not stated) | 51% | 98% (active) | -10.4% | 58% | 99% (active) | -25.8% | 61% | 99% (active) | -5.2% | 15% | 99% (active) | -14.8% | 13% | 99% (active) | -1.25% | 81% (active) | 98% (active) | -7.45%
S=c1n(-c2ccc(Cl)cc2)c2nc3ccccc3nc(/c2=N\Nc2cc(Cl)ccc2Cl)n1-c1ccc(Br)cc1 | 2% | 16% | 50.3% | -9% | -12% | 84.5% (active) | 0% | 9% | 78% (active) | -6% | -24% | 76% (active) | -6% | 15% | 85.1% (active) | 1% | 4% | 68%
COc1ccc(NC2Oc3cc4c(cc3C(c3cccc(OC)c3OC)C2C)OCO4)cc1 (configuration not stated) | -24% | 17% | 48% | -13% | -15% | 49.5% | -6% | -1% | 47.9% | -10% | 12% | 41.1% | -32% | 13% | 65.3% | -19% | 9% | 71.3% (active)

Reference: PubChem BioAssay (NCI)
